HT1080 IDH1KD tx = toxicity to HT-1080 IDH1 knockdown cells (counter line); HT-1080 IDH1 knockdown viability, ATP luminescence, 48 h; Potency, µM (top dose mostly 46.1 µM), for inactives: top-dose activity, negative = toxicity, actives largely listed as cytotoxic; actives 2% (n = 360,000); AID 686971;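 further: potency means the concentration at half of the fitted maximal effect; 0% = DMSO wells and -100% = cell-free medium wells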
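CellTiter-Glo luminescence after 48 h compound exposure at 37 degrees C of IDH1-knockdown HT-1080 cells in 5% FBS RPMI. %Activity scaled between DMSO wells and cell-free media wells, with curves fitted and assigned curve classes.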
IL1B secr inh = inflammasome signaling inhibition, IL-1 beta readout; actives 4.7% (n = 360,000); THP-1 LPS/ATP IL-1B secretion, AlphaLISA, 16 h; hits give low values; AID 743279; activity change, % at 57.5 µM; in the data active means activity change below about -50%; inconclusive means mostly about -30% to -49%
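THP-1 cells pretreated 1 hr with compounds (up to 57.5 uM final), then stimulated with LPS (250 ng/mL final) plus ATP (1.25 mM final); secreted IL-1B measured by AlphaLISA after 16 hr, decreased signal indicating inhibition.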
HT1080NT lethal = kills 2HG-producing HT-1080-NT fibrosarcoma cells; HT-1080-NT fibrosarcoma viability, CellTiter-Glo ATP luminescence, 48 h; Potency, µM (highest dose often 46.1 µM), for the others: at the top dose activity, negative = less viability, usual class: cytotoxic; actives 1.6% (n = 360,000);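 further: NT is the 2HG producing partner of a matched IDH1 knockdown line; potency means the concentration at half of the fitted maximal effect; 0% = DMSO-treated cells and -100% = media-only wells without cells; nearly all actives have a fitted effect of over 55% in size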
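HT-1080-NT; 750 cells/well; 5% FBS RPMI; 48 h compound, 37 degrees C; CellTiter-Glo luminescence; curve fitting and curve-class assignment.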
TDP1 cell noCPT = qHTS for Inhibitors of human tyrosyl-DNA phosphodiesterase 1 (TDP1): qHTS in cells in absence of CPT; DT40 Tdp1-/- hTDP1 cells, no CPT, ATP luminescence, 48 h; Potency, µM (titrated, usually from 46.2 µM), without a hit: at the highest dose activity change, negative = growth inhibition, hits mostly inhibitors; actives 15% (n = 420,000); AID 686978, 2013; further: potency means the concentration at half of the fitted maximal effect; nearly all actives have a fitted effect of over 55% in size
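Readout: luminescence from CellTiter-Glo after 30 min in the dark at RT. Cells: DT40 Tdp1-/- with stable hTDP1, 400/well. Exposure: compounds alone, ≥48 hr, 37 °C.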
TDP1 cell CPT = DT40-hTDP1 cell growth loss with CPT | chicken DT40 Tdp1-/-;hTDP1 cells + 20 nM CPT, ATP luminescence, 48 h | Potency, µM (series often up to 46.2 µM), without a hit: at the highest dose activity change, negative = growth inhibition, actives largely listed as inhibitors | actives 12% (n = 420,000) | AID 686979; further: potency means the concentration at half of the fitted maximal effect; nearly all actives have a fitted effect of over 55% in size
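Cell growth measured by CellTiter-Glo luminescence after a minimum 48 h, 37 C compound exposure with 20 nM CPT in Tdp1-knockout DT40 cells stably expressing hTDP1, seeded 400/well; qHTS titration format.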
* marks the source's active call; other numbers are inactive results; u = inconclusive; x = no result shown. An excerpt weighted towards active compounds, which were near 19% of everything screened. Unless noted, the call rests on the fitted dose curve; in most records, active means well fitted curve in the direction sought with a large enough effect; inconclusive means small, poorly fitted or top-dose-only effect, or another doubt; inactive means no such curve, though single readings can be large; an effect the other way counts as inactive or inconclusive. Unless noted, on the % scale 0 is the no-effect control and ±100 the full control effect.

SMILES	HT1080 IDH1KD tx	IL1B secr inh	HT1080NT lethal	TDP1 cell noCPT	TDP1 cell CPT
CCOc1ccc(NC(=O)c2ccc(F)c(S(=O)(=O)N(CC)Cc3ccccc3)c2)cc1	x	x	x	20.6µM*	14.6µM*
CCCC(=O)Nc1c(-c2cccc(OC)c2)c(=O)c2ccccc2n1C	-0.9%	13.0	9.8%	-23.7%	u
CCOc1ccc(Cc2nc(C)c(CC(=O)N3CCOCC3)c(=O)[nH]2)cc1	18.8%	0.0	24.4%	1.8%	13.0%
COc1cc2ncnc(Nc3cccc(Cl)c3)c2cc1OC	x	x	x	12.6µM*	17.8µM*
c1ccc(CSc2cc3ccccc3[nH]2)cc1	-21.0%	-26.6	u	u	u
COCC(=O)NNS(=O)(=O)c1ccccc1[N+](=O)[O-]	10.2%	1.1	12.7%	-13.9%	-0.1%
CCOc1cc2[nH]c(=O)n(CCC(=O)N3CCN(c4ccccc4)CC3)c(=O)c2cc1OCC	x	x	x	-27.9%	-25.1%
COc1cc(CNCc2cc(OC)ccc2OC)cc(OC)c1	0.5%	-56.6*	3.0%	-25.9%	u
C[C@H](CO)N1C[C@H](C)[C@@H](CN(C)Cc2ccccc2)Oc2c(NC(=O)Cc3ccccc3)cccc2C1=O	u	-8.8	u	10.3µM*	14.6µM*
COc1ccc(NC(=S)NC(=O)c2ccc3c(c2)OCCO3)cc1	-3.4%	-14.7	-3.9%	18.4µM*	u
CCc1cccc(NC(=O)C2CCCN(c3ncnc4onc(-c5ccc(F)cc5)c34)C2)c1 (centres undefined)	x	x	x	10.3µM*	13µM*
C/C(Cl)=C\Cn1c(Nc2ccc(C)cc2)nc2c1c(=O)n(C)c(=O)n2C	-4.7%	20.7	-3.6%	u	u
Cn1c(=O)n(Cc2ccc(Br)cc2)c2ccccc21	-4.8%	-108.2*	u	u	u
COc1ccc(C/C(N)=N/n2cnnc2)cc1Cl	-0.4%	8.7	-0.8%	-13.8%	3.3%
COc1cc(C(=O)Nc2ccc(NC(=O)c3cccc(Cl)c3)nc2)cc(OC)c1OC	u	-3.9	-6.4%	8.2µM*	25.9µM*
CCOc1cc(C(=O)NC(=S)Nc2cccnc2)cc(OCC)c1OCC	8.1%	-7.6	-5.5%	23.1µM*	u
CC1(C)CC(=O)c2cc(C(=O)Nc3ccc(Cl)cc3)c(=O)[nH]c2C1	x	x	x	1.6%	-1.0%
Cc1ccc(NC(=O)Cn2c(-c3ccc(F)cc3)cnc2SCC(=O)Nc2c(C)cccc2C)cc1	u	1.7	-28.9%	11.6µM*	10.3µM*
Cn1c(=O)c2ccccc2n(CC(=O)NCCC2=CCCCC2)c1=O	-11.8%	16.7	-19.0%	-26.7%	-25.4%
COc1ccc2sc(-c3ccc(N(C)C)cc3)c(C#CCCO)c2c1	u	-9.1	16.4µM*	16.4µM*	u
Cc1cccc(OCC(=O)Nc2cccc(C(=O)OCc3cc(=O)n4nc(C(C)C)sc4n3)c2)c1	x	x	x	11.6µM*	u
CC(=O)C1=CCC(c2ccc(C(C)C)cc2)N(S(=O)(=O)c2ccc(C)cc2)C1 (centres undefined)	u	u	u	u	-102.1%
O=C(Nc1cccc2ccccc12)NC1CCCCC1O (centres undefined)	-1.4%	-4.1	-0.4%	-7.9%	3.1%
COc1ccc(N2C[C@H](C)[C@@H](CC(=O)Nc3ccc(Br)cc3)C2=O)cc1	12.3%	10.7	1.5%	u	-27.1%
Cn1c(CNC(=O)C(Cc2ccccc2)NC(=O)c2cccc(F)c2)cc(=O)n(C)c1=O (centres undefined)	11.5%	3.3	-1.6%	9.6%	u
SMILES	HT1080 IDH1KD tx	IL1B secr inh	HT1080NT lethal	TDP1 cell noCPT	TDP1 cell CPT
CN1CCN(C(=O)c2ccc(CSc3nc4ccncc4n3Cc3ccc(F)cc3)cc2)CC1	-13.4%	-22.8	-18.8%	-29.7%	-14.3%
COc1cccc(NC(=O)c2c(-c3ccc(C)cc3)nnc3ccccc23)c1	x	x	x	-17.1%	u
COc1cccc(N2CCN(C(=O)C3CCCN(c4ncnc5c4nc4n5CCCCC4)C3)CC2)c1 (centres undefined)	-22.9%	-21.4	-26.6%	u	16.4µM*
CCCCOc1ccc(C(O)(CCN2CCOCC2)c2ccccc2)cc1 (centres undefined)	0.0%	1.9	1.1%	u	u
CC1CCC(N(CCCN)Cc2ccco2)CC1C (centres undefined)	-15.4%	u	-7.3%	20.6µM*	29.1µM*
CCOc1cc(C(=O)NCc2ccc(-c3nc4ccccc4o3)cc2)cc(OCC)c1OCC	20.3%	7.2	13.2%	u	u
CCn1ncc(Br)c1C(=O)Nc1ccc(F)c([N+](=O)[O-])c1	15.7%	-97.4*	4.9%	u	-20.9%
COC(=O)[C@]1(C)CCC[C@@]2(C)C3CC[C@@]4(C)C[C@]3(CCC21)CC4=NO (some centres undefined)	-6.0%	18.3	-3.0%	20.6µM*	u
CC(=O)Nc1ccc(NC(=S)NC(=O)c2ccc([N+](=O)[O-])cc2)cc1	-4.6%	8.5	-1.3%	-6.5%	-9.0%
Cc1ccc(C)c(CN2C(=O)c3ccccc3S(=O)(=O)c3ccc(C(=O)N4CCOCC4)cc32)c1	x	x	x	-24.6%	-14.4%
CCOc1ccc(Br)cc1S(=O)(=O)NC1=NCCCCC1	25.1%	-0.7	9.7%	8.7%	19.7%
CCOC(=O)C1CCN(C(=O)COc2ccc(Br)cc2Br)CC1	-3.4%	-66.4*	-27.5%	-5.5%	-18.5%
CC(=O)Nc1ccc(S(=O)(=O)N(Cc2cccnc2)Cc2cc3ccccc3[nH]c2=O)cc1	1.0%	-1.1	-10.5%	18.4µM*	16.4µM*
COc1ccc(C(O)(C(C)C)C(CN2CCOCC2)c2ccccc2)cc1 (centres undefined)	2.9%	12.6	3.6%	u	u
CCOc1ccc(Cn2c(CNS(=O)(=O)c3c(C)cc(C)cc3C)nc3cccnc32)cc1	x	x	x	18.4µM*	u
CCOCCCNC(=O)c1cc(Sc2cccc(Cl)c2)nc2ccccc12	x	x	x	14.6µM*	u
O=C(Nc1ccccc1C(=O)O)c1cccc(NC(=O)c2ccc(Br)o2)c1	-3.0%	-5.7	-5.7%	1.64µM*	-6.7%
COc1cccc(NC(=O)CN(C)C(=O)c2ccccn2)c1	0.0%	21.7	4.1%	7.5%	16.1%
COc1cc(C2c3cc4c(cc3OC(N3CCCCC3)C2C)OCO4)cc(OC)c1O (centres undefined)	-21.4%	25.3	-10.5%	u	u
COc1cc(N(C)C)c(OC)cc1/C=C1\Cc2ccccc2C1=O	x	x	x	11.2µM*	u
Cc1ccc(-n2ncc(C(=O)NC3CC3)c2C2CCN(C(=O)OC(C)(C)C)CC2)cc1	17.6%	35.9	15.4%	-3.3%	-18.4%
COc1cccc2c1C(CO)N1C(C#N)C3CC(C(=O)O)C(C1C2)N3C (centres undefined)	u	-115.9*	-9.4%	0.206µM*	0.184µM*
Clc1ccc(-c2csc(=Nc3ccccc3)n2Cc2ccc3c(c2)OCO3)cc1	x	x	x	10.3µM*	20.6µM*
CN(C)S(=O)(=O)c1ccc(Cl)c(NC(=O)COC(=O)CNS(=O)(=O)c2c(F)cccc2F)c1	0.0%	14.5	10.1%	-1.4%	-2.1%

From PubChem BioAssay
